Screens (PubChem)
SKN-1 inh = C. elegans SKN-1 inhibition. inhibition, % at 21.8 µM. C. elegans VP596 Pgst-4::GFP/RFP ratio, acrylamide-induced, 24 h. 0.49% of 360,000 active;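 active = interference check ratio from 0.5 to 1.5 plus GFP to RFP signal ratio inhibition reaching or exceeding a fixed threshold, cut at about 30% in these data, passing the limit was not always enough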
CHRM1 agonist = agonists of human M1 muscarinic receptor; AID 588814; CHO-K1 hM1, Fluo-8 calcium fluorescence, agonist mode; 0% DMSO, 100% acetylcholine EC100; activation, % at 3 µM; 0.33% of 360,000 active;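 active = activation above the run's mean compound activation plus 3 SD, cut at about 16% in these data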;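 also: peak over basal fluorescence ratio within a 140 s kinetic read after compound addition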
CHRM1 antagonist = antagonists of human M1 muscarinic receptor; P11229; CHO-K1 hM1, Fluo-8 calcium fluorescence, ACh EC80 antagonist; inhibition, % at 3 µM; 1.3% of 360,000 active; AID 588852;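 active = percent inhibition above its own plate's cutoff, namely the mean of that plate's compound wells plus 3 SD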;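 also: peak over basal fluorescence ratio during 140 s after agonist addition; 0% = ACh EC80 plus DMSO and 100% = DMSO alone without agonist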
Myeloid diff 2 = myeloid differentiation induction; ER-HoxA9 myeloid progenitors, lysozyme-GFP differentiation, flow cytometry; calls only at 10 µM; 1% of 360,000 active; AID 624256;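 active = normalized GFP-positive differentiation at or above the plate's own cutoff, the solvent-only control mean plus 3 SD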;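 also: cells exposed to compound for four days before flow analysis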
ATG4B inhibitor = ATG4B (human) cysteine protease inhibition; ATG4B cleavage of LC3-PLA2, NBD-HPC fluorescence, 1 h; inhibition, % at 8.33 µM; 0.51% of 340,000 active; in the data active = inhibition above about 40%
Target sequence (Q9Y4P1 whole entry, looked up): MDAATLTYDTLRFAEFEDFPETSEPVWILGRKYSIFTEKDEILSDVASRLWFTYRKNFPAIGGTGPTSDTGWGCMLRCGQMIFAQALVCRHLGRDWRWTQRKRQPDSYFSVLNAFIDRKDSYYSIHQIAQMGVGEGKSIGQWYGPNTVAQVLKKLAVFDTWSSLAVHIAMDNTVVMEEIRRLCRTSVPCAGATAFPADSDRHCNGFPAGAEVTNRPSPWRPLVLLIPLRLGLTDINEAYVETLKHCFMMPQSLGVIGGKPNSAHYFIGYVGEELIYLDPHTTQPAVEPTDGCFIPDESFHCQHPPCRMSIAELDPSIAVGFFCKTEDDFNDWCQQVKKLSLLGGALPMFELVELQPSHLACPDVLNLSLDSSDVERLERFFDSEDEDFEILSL
CHRM1 PAM = potentiates human M1 receptor response to acetylcholine; P11229; CHO-K1 hM1, Fluo-8 calcium fluorescence, ACh EC20; 0% = ACh EC20, 100% = maximal ACh; activation, % at 3 µM; 0.088% of 360,000 active; AID 588819; in the data active = activation above about 19%, passing the limit was not always enough
* marks the source's active call; other numbers are inactive results; i = inactive; / = not tested or not shown; + = active, no number. A selection: hits, their analogues and other compounds. The true share with any hit is near 3.5%.

SMILES	SKN-1 inh	CHRM1 agonist	CHRM1 antagonist	Myeloid diff 2	ATG4B inhibitor	CHRM1 PAM
CCNc1nc2c(c(=O)n(C)c(=O)n2C)n1Cc1ccc(Cl)cc1	11	2	29*	i	-3	-13
CC(C)c1ccc(NC2CCCN(C(=O)CCN3CCCC3=O)C2)cc1 (stereo not given)	-2	-5	0	+	6	1
O=C(CSc1nc2ccccc2c(=O)n1-c1ccccc1Cl)NCC1CCCO1 (stereo not given)	2	-2	-16	i	7	12
N=c1c(S(=O)(=O)c2ccc(Br)cc2)cc2c(=O)n3ccccc3nc2n1C1CCCC1	6	-4	0	i	-1	-2
CCC(=O)C1CCCN(C(=O)CCc2nnc(C3(c4ccc(Cl)cc4)CCC3)o2)C1 (stereo not given)	15	-4	-18	i	5	7
Oc1ccc(C2CNCCc3c2cc(O)c(O)c3Cl)cc1 (stereo not given)	5	-4	-40	i	8	9
C[C@@H]1CCCCCCCCCCC1=O	17	-3	-11	i	-1	9
Cn1cc(S(=O)(=O)CC(=O)Nc2ccc3c(c2)OCCO3)c2ccccc21	4	-4	-18	i	-7	2
CS(=O)(=O)N1CCN(C(=O)C2c3ccccc3Oc3ccccc32)CC1	14	-9	47*	i	7	-22
CCCOc1ccc(C(=O)CCC(=O)Nc2ccc(N3CCN(C)CC3)cc2)cc1	9	-9	22	i	-4	-11
C[C@@H]1CN([C@H](C)CO)S(=O)(=O)c2ccc(Br)cc2O[C@H]1CN(C)C(=O)C1CCCCC1	6	-2	2	i	/	-2
CCCCNC(=O)C1(C)CCCCN1C(=O)c1cncc(Br)c1 (stereo not given)	11	-4	-7	i	/	1
CCOC(=O)CC1C(=O)NCCN1C(=O)c1cccc(OC)c1 (stereo not given)	4	-2	28*	i	-2	-14
Cc1ccc(-c2c(C(=O)N/N=C/c3cccs3)nnn2-c2nonc2N)cc1	1	18*	-21	i	-4	21
O=C1Nc2ccc(C(=O)O)c(O)c2C1=O	0	1	-13	i	-2	6
CCOC(=O)Cc1cc(OC)c(OC)cc1Cc1cc(OC)c(OC)cc1CC(=O)OCC	2	4	0	i	-11	10
CC(=O)Nc1cc(-c2ccc(N(C)C)cc2)cn2c(-c3ccc(F)cc3)cnc12	5	1	5	i	/	3
O=C(Nc1nc(-c2cc(F)ccc2F)cs1)c1ccccn1	38*	-2	-5	i	-1	9
S=C(Nc1cccc2ccccc12)NN1CCCCCC1	3	-7	41*	i	-14	-21
Cc1ccc2cc(CCNC(=O)c3ccc4c(c3)OCO4)c(=O)[nH]c2c1C	-4	-3	-12	i	-16	3
CCCCCN(C(=O)CCC(=O)OCC(=O)N1CCCCC1)c1c(N)n(CCCC)c(=O)[nH]c1=O	9	-3	3	i	-5	7
CN(Cc1ccc(C(F)(F)F)cc1)C(=O)[C@H]1O[C@@H](n2ccc(=O)[nH]c2=O)[C@H](O)[C@@H]1O	-6	0	-16	i	/	-1
O=C(OCC(=O)N1CCC(c2ccccc2)=N1)c1ccc(Cl)s1	-2	-6	-4	i	-7	7
N#C/C(=C\c1c(N2CCC(C(N)=O)CC2)nc2ccccn2c1=O)C(=O)NC1CCCCC1	9	-1	1	i	-2	2
O=C(N/N=C/c1ccc(Cl)cc1)Nc1ccccc1	41*	1	1	i	-22	5
Cc1cc(C(=O)CSc2nc3ccccc3[nH]2)c(C)n1CC1CCCO1 (stereo not given)	1	1	76*	i	-5	-34
COc1ccc(/C(N)=N/OC(=O)c2cccs2)cc1	1	-4	-5	i	-1	2
